Reference: PubChem BioAssay AID2012 (Sanford-Burnham Center for Chemical Genomics, 2009)
Among all 290,000 compounds or so, about 2,700 (0.93%) were called active. The sample holds actives, similar compounds and a random draw of the others, so the mix is not that of the screen. No rule for the calls is given here.

Molecular target: Eukaryotic translation initiation factor 4H (Homo sapiens) (UniProt Q15056)
Assay: human eIF4H binding inhibitors, primary screen, translation initiation inhibitor project, biochemical, uHTS, fluorescence polarization (AID 2012);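 also: calls also rest on retests at 20 µM and on dose response follow-up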
Conditions: eIF4H fluorescence polarization binding assay, stronger effect = higher value

SMILES	inhibition (at 35 µM)	inhibition (confirmation average, at 20 µM)
COc1cc([C@H](Cc2ccccc2)NC(C)=O)oc(=O)c1	100% (active)	–
Cn1cccc1/C=C1\SC(=O)N(CC(=O)Nc2ccc(F)cc2)C1=O	1.6% (inactive)	–
Cc1cc(/C=C2/SC(=O)N(CC(=O)N3CCCC3)C2=O)c(C)n1C	8.5% (inactive)	–
CCOC(=O)C1CCN(Cc2ccc(-c3ccccc3)cc2)CC1	3.6% (inactive)	–
CCCNC(=O)CCc1c(C)nc2c(c(C)nn2-c2ccccc2)c1C	-1.8% (inactive)	–
CCc1nc(N2CCN(C(C)=O)CC2)c2c3c(sc2n1)CCCC3	-5.1% (inactive)	–
Cc1cccn2c(=O)c(C=O)c(Nc3ccc(S(N)(=O)=O)cc3)nc12	-1.8% (inactive)	–
CN1/C(=C\C(=O)c2cccnc2Cl)C(C)(C)c2ccccc21	-6.3% (inactive)	–
Cc1ccnc2nc(C(=O)Nc3nnc(-c4ccccc4)o3)nn12	79.8% (active)	77.1%
Cc1cccnc1CC(C)NC(=O)c1cc(COc2cncc(Cl)c2)on1 (centres undefined)	-1% (inactive)	–
O=C(NC1CCC(O)CC1)c1ccccc1OCc1ccc(F)cc1 (centres undefined)	4.1% (inactive)	–
Cc1ccc(N2C(=O)C3C4C=CC(CC4)C3C2=O)cc1Br (centres undefined)	-2.9% (inactive)	–
Cc1cccc(NC(=O)/C=C/c2ccc3c(c2)OCO3)n1	-2.1% (inactive)	–
O=C1CCCC2=C1C(c1cccs1)CC(=O)N2c1ccc(F)cc1 (centres undefined)	-3.5% (inactive)	–
CC(Sc1nc2cc(Cl)ccc2s1)C(=O)Nc1ccc2c(c1)OCO2 (centres undefined)	1.8% (active)	65.1%
CCN(CC(=O)Nc1ccc(C)c(S(=O)(=O)N(C)C)c1)Cc1ccccc1	6.5% (inactive)	–
COc1ccccc1N1CCN(S(=O)(=O)c2ccc(Cl)cc2)CC1	-8.3% (inactive)	–
Cc1ccc(CN2CCNC(=O)C2CC(=O)NCc2csc(C(C)C)n2)cc1 (centres undefined)	-5.6% (inactive)	–
Cc1cc(S(=O)(=O)N2CCOCC2)ccc1OCC(=O)N1CCOCC1	-9.8% (inactive)	–
O=C(/C=C/c1ccco1)Nc1cccc(-c2nc3ccccc3[nH]2)c1	-7.2% (inactive)	–
O=C(/C=C/c1ccco1)NC(=S)N1CCCCC1	5.7% (inactive)	–
S=C(NCCc1ccccc1)N1CCn2cccc2C1c1ccncc1 (centres undefined)	8.3% (inactive)	–
CC(/C=N/NC(=O)c1ccncc1)=C\c1ccco1	25.2% (inactive)	–
Cc1cccc(NC(=O)c2sc3nc4c(c(-c5ccco5)c3c2N)CCC4)c1	82.9% (active)	90.9%

SMILES	inhibition (at 35 µM)	inhibition (confirmation average, at 20 µM)
Cc1cc(C(=O)COC(=O)CNC(=O)c2ccc(F)cc2)c(C)n1Cc1ccco1	86.4% (inactive)	-10.3%
Cn1c(=O)c2ccccc2n(CC(=O)Nc2ccc3c(c2)OCCO3)c1=O	-5.6% (inactive)	–
CC(C)OC(=O)c1ccc(COc2ccc3ccc(=O)oc3c2)o1	1.1% (inactive)	–
O=C(CC1CCCCC1)NCc1ccco1	-6.2% (inactive)	–
Cc1cccc(N=C2NC(=O)/C(=C/c3cn(C)c4ccccc34)S2)c1	2.5% (inactive)	–
COC(=O)c1sccc1NC(=O)COc1ccc(Cl)cc1	-2% (active)	90%
COC(=O)CCCC1=CC2=CC(=O)C(C)(OC(=O)c3cccs3)C(=O)C2=CN1CC1CC1 (centres undefined)	45.8% (inactive)	–
CN1CCc2nc(SC(C(=O)O)c3ccccc3)c(C#N)c(-c3cccs3)c2C1 (centres undefined)	76.7% (active)	–
Cc1ccc(OCCCCc2c(C)n[nH]c2C)cc1	-10.3% (inactive)	–
COCC1CCN(C(=O)C2CCC(=O)N(Cc3cccc(C(F)(F)F)c3)C2)CC1 (centres undefined)	-2.7% (inactive)	–
CN1CCN(C(=O)C(=O)c2cn(CC(=O)N3CCCC3)c3ccccc23)CC1	-7.2% (inactive)	–
Cc1ccc(Cc2cnc(N)s2)o1	65.8% (active)	93.7%
CCOc1ccccc1/C=c1\sc2nc(-c3ccco3)nn2c1=O	81.8% (active)	–
COc1ccccc1NC(=S)N1CCN(c2ccc(F)cc2)CC1	-0.9% (inactive)	–
O=C(NCc1ccccn1)c1cc(-c2ccccc2Cl)on1	-3.2% (inactive)	–
Cc1c(OC(C)C(=O)N[C@@H](Cc2ccccc2)C(=O)O)ccc2c3c(c(=O)oc12)CCCC3 (some centres undefined)	5.5% (inactive)	–
COCCCNC(=O)Cc1ccc(-n2c(C)nc3cccnc32)cc1	63.6% (inactive)	13.7%
CCCC(=O)N1CCc2[nH]c3ccccc3c2C1	-0.2% (inactive)	–
O=C1NC(c2cccc(Cl)c2)Nc2ccccc21 (centres undefined)	-8.5% (inactive)	–
Cc1cccc(-c2nc3ccc(C(=O)NCCN4CCN(C)CC4)cc3nc2-c2cccc(C)c2)c1	-1.5% (inactive)	–
O=c1nc2s/c(=C\c3ccco3)c(=O)n2nc1Cc1ccccc1	96.4% (active)	–
COc1ccc(-n2c(-c3ccc(OC)c(OC)c3)n[nH]c2=S)cc1	7.7% (inactive)	–
CSCCC(NS(=O)(=O)c1ccccc1F)C(=O)N1CC=C(c2ccccc2)CC1 (centres undefined)	0% (inactive)	–
O=C(CNC(=O)C1COc2ccccc2O1)N/N=C/c1cc(Br)c(O)c(Br)c1 (centres undefined)	7.4% (inactive)	–

SMILES	inhibition (at 35 µM)	inhibition (confirmation average, at 20 µM)
CCOCCCN(C(=O)Cn1nnc(-c2ccc(OC)c(OC)c2)n1)C(CC)C(=O)NC1CCCC1 (centres undefined)	-12.4% (active)	91%
C=CCn1c(C23CC4CC(CC(C4)C2)C3)n[nH]c1=S	-9.9% (inactive)	–
CCC(Oc1ccccc1C)C(=O)Nc1ccc(S(=O)(=O)Nc2cc(C)on2)cc1 (centres undefined)	-3.3% (inactive)	–
CCN(C(=O)COC(=O)c1cc(S(=O)(=O)N2CCc3ccccc32)ccc1OC)C1CCS(=O)(=O)C1 (centres undefined)	3.9% (active)	71.9%
Cc1cc(/C=N/Nc2ccc([N+](=O)[O-])cn2)c(C)n1-c1cccc(C(=O)O)c1	54.4% (active)	–
O=C(O)CCCC(=O)N1N=C(c2ccco2)CC1c1ccco1 (centres undefined)	7.4% (inactive)	–
NC(=O)CN1CCCC1c1ccc2c(c1)OCCO2 (centres undefined)	4.2% (inactive)	–
O=C(/C=C/c1ccc2c(c1)OCO2)NCc1ccc(F)cc1	4.7% (inactive)	–
CC(=O)N1CCN(c2ccccc2NC(=S)NC(=O)c2cc3ccccc3o2)CC1	-11.7% (inactive)	–
O=C1CC(NNc2ccccc2)C(=O)N1c1cccc(Cl)c1 (centres undefined)	-1.9% (inactive)	–
Cc1cccc(NC(=O)c2sc3nc(N4CCOCC4)c4c(c3c2N)CCCC4)c1	-4.2% (inactive)	–
COc1ccccc1CNC(=O)[C@@H]1CCCN1C(=O)[C@@H]1Cc2ccccc2CN1C(=O)OC(C)(C)C	-6.3% (inactive)	–
COc1ccc(Cl)cc1NC(=O)CCS(=O)(=O)c1ccc(Br)cc1	84.2% (active)	–
COc1ccc(O)c(C(=O)c2cnc3c(c2)c(-c2ccc(F)cc2)c(C#N)c(=O)n3C)c1	-3.7% (inactive)	–
CCc1cccc(C)c1NC(=O)CSc1nnc(-c2ccco2)n1N	6.1% (inactive)	–
CCOc1ccc(-n2cnnn2)cc1S(=O)(=O)N1CCC(C)CC1C (centres undefined)	3.6% (active)	90.8%
O=C(CCN1C(=O)c2ccccc2C1=O)Nc1cccc(F)c1	0.6% (inactive)	–
C=CCn1c(=S)[nH]c2scc(-c3ccco3)c2c1=O	94.1% (active)	–
Cc1c(C)c2ccc(OCC(=O)N3CCC(C(=O)O)CC3)c(C)c2oc1=O	-4% (inactive)	–
COC(=O)[C@@H]1CCCN1C(=O)c1cc(COc2cccc3cccnc23)on1	4.3% (inactive)	–
Cc1cc(C)nc(N/N=C/c2ccncc2)n1	-8.8% (inactive)	–
Cc1cc(C)nc(S/C=C/C(=O)c2ccccc2)n1	-7.4% (inactive)	–
Cc1ccn2c(c1)nc(=O)c1cc(S(=O)(=O)N3CCC(C)CC3)ccc12	-3.5% (inactive)	–
COC(=O)Cc1ccc(NC(=S)NCc2ccc(Cl)cc2)cc1	2% (inactive)	–

SMILES	inhibition (at 35 µM)	inhibition (confirmation average, at 20 µM)
Cn1cccc1/C=N/NC(=O)CNc1cccc2ccccc12	-6.2% (inactive)	–
O=C(c1cc(S(=O)(=O)N2CCOCC2)ccc1Cl)N1CCOCC1	-2.4% (inactive)	–
O=C(N/N=C/c1ccc([N+](=O)[O-])o1)c1cccc(S(=O)(=O)N2CCOCC2)c1	52% (active)	78.6%
COCCn1cnc2c1c(=O)n(CC(=O)NN)c(=O)n2Cc1ccccc1	-8.7% (inactive)	–
O=C(CSc1ccc(-c2ccccn2)nn1)Nc1ccccc1	-8.7% (inactive)	–
CN1CCN(C(=O)c2ccccc2NC(=O)COc2ccccc2Cl)CC1	-9.2% (inactive)	–
O=S(=O)(Nc1cccc(-n2cnnn2)c1)c1cnc(Cl)c(Cl)c1	-5.5% (inactive)	–
O=C(COC(=O)CCC(=O)c1cccs1)NCc1ccco1	87% (active)	63.4%
CCc1c(C)nc2cc(-c3cccs3)[nH]n2c1=O	4.5% (inactive)	–
CCN1CCN(CCNC(=O)c2ccc(/C=C3/Sc4ccccc4N(Cc4cccc(C)c4)C3=O)cc2)CC1	-0.9% (active)	95.1%
Cc1nc(N2CCOCC2)sc1C(=O)NN	0.1% (inactive)	–
Cc1c(CCC(=O)O)c(=O)oc2cc3occ(-c4ccccc4)c3cc12	14.4% (inactive)	–
Cc1ccc(-n2c(C)cc(C(=O)CN3C(=O)C(=O)N(C4CCCC4)C3=O)c2C)cc1	1.2% (inactive)	–
CC(=O)NC(Cc1ccc(F)c(F)c1)C(=O)NC1CCN(C(=O)c2ccc(C)cc2)CC1 (centres undefined)	-14.2% (inactive)	–
Cc1ccc(O)c(NC(=O)c2cc(-c3ccco3)on2)c1	-14.1% (inactive)	–
NC(=O)c1c(NC(=O)c2ccccc2)sc2c1CCCC2	-0.5% (inactive)	–
Cc1nc2nc(SCC(=O)NCc3ccco3)nn2c(C)c1Cc1ccccc1	3.5% (inactive)	–
O=C(OCc1cc2ccccc2[nH]c1=O)c1cccnc1	-7.3% (inactive)	–
CCN(CC(=O)NCc1cccs1)C(=O)c1cccc(S(=O)(=O)Nc2ccccc2OC)c1	35.7% (active)	53.9%
Cc1c(-c2ccccc2)cn2c1-c1ccc(C)n1CC2	90.6% (active)	–
Cc1ccc(CNC(=O)C(=O)c2cn(CC(=O)N3CCOCC3)c3ccccc23)cc1	-6.1% (inactive)	–
O=C(c1ccc[nH]c1=S)N1CCN(S(=O)(=O)c2ccc(Br)cc2Cl)CC1	-10.2% (inactive)	–
CCn1cc(C(=O)NCCC(=O)NCCO)c(=O)c2cc3c(cc21)OCO3	13.7% (inactive)	–
